Reference: paper PMC7862700, “An all-to-all approach to the identification of sequence-specific readers for epigenetic DNA modifications on cytosine”

What was measured:
Experiment in all cases: DAPPL (digital affinity profiling via proximity ligation, sequencing); 10 mM Tris-HCl pH 7.5, 50 mM NaCl, 1 mM DTT, 4% glycerol, room temperature, 30 min; GST-TFs on glutathione beads, 16-mer random dsDNA library, 0.1% formaldehyde crosslink after washing; high values mean tight binding
FLI1 = target: T1, FLI1 (Homo sapiens, UniProt Q01543 1-452); conditions: protein: recombinant; tags: N-terminal GST; dsDNA, one strand shown
T1 sequence: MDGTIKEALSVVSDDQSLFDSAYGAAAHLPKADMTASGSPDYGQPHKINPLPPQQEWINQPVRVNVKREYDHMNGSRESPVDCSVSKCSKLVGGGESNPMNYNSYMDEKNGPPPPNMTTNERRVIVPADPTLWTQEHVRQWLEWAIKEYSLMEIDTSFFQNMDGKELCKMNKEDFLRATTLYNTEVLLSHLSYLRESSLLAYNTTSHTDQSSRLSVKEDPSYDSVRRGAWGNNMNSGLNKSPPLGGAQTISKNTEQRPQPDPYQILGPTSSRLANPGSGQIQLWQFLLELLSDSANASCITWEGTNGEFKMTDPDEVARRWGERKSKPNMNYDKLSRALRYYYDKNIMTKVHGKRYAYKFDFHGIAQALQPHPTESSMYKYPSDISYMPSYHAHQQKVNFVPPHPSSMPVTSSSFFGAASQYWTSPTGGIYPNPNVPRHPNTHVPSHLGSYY
Outline: (§1)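 Beads coated with glutathione captured GST-fused human transcription factors that had been expressed in yeast, and the factors were then given DNA barcodes and pooled with a tag-only sample. The pools were incubated with 200 nmole of a random double-stranded 16-mer DNA library in Tris/NaCl/DTT/glycerol buffer for 30 min at room temperature, washed, crosslinked with 0.1% formaldehyde and proximity-ligated with BsaI/T4 ligase at 37 °C for 1 h. PCR amplification and Illumina NextSeq500 sequencing came last. Binding signal is each hexamer's read frequency for a factor divided by its frequency for the tag-only sample.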

ELK1 = target: T2, ELK1 (Homo sapiens, UniProt P19419 1-428); conditions: protein: recombinant; tags: N-terminal GST; dsDNA, one strand shown
T2 sequence: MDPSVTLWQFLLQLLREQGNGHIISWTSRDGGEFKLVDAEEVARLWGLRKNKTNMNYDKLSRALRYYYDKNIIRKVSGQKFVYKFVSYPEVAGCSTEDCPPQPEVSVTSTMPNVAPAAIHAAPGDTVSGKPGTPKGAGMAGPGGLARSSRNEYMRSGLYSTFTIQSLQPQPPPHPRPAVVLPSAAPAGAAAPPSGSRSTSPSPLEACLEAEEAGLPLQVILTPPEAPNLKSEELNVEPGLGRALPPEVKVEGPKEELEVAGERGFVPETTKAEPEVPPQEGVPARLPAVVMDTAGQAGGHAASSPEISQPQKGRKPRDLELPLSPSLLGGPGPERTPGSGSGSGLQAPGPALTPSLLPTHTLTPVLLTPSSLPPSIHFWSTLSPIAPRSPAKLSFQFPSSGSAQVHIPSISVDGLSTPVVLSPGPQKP
Outline: as §1

GABPA = target: T3, GABPA (Homo sapiens, UniProt Q06546 1-454); conditions: protein: recombinant; tags: N-terminal GST; dsDNA, one strand shown
T3 sequence: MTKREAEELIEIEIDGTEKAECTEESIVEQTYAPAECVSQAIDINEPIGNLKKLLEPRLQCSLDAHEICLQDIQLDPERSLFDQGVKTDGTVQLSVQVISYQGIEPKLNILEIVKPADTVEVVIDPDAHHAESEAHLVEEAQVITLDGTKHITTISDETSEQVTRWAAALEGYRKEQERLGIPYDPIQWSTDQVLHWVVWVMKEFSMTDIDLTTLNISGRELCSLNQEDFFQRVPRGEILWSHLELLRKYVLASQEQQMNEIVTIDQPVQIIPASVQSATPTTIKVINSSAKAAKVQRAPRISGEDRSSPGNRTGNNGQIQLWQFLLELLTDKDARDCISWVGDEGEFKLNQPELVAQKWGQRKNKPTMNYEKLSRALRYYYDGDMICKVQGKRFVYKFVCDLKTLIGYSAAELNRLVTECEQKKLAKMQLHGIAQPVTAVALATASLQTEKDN
Outline: as §1

ERG = target: T4, ERG (Homo sapiens, UniProt P11308 1-479); conditions: protein: recombinant; tags: N-terminal GST; dsDNA, one strand shown
T4 sequence: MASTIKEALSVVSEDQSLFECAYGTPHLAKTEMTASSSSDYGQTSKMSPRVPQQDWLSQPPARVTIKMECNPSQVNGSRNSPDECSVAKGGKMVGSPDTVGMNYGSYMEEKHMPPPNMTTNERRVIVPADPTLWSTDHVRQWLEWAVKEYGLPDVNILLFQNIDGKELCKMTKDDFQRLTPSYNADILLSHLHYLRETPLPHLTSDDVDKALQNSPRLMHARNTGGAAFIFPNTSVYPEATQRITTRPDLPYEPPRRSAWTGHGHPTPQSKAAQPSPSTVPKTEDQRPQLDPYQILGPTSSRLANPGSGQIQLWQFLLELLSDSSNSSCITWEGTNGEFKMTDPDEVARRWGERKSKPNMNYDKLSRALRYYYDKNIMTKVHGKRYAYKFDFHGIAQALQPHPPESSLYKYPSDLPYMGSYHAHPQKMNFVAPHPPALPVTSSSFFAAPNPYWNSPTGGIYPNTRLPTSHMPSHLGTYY
Outline: as §1

ELF1 = ELF1 (Homo sapiens, UniProt P32519 1-619); conditions: protein: recombinant; tags: N-terminal GST; dsDNA, one strand shown
Chain of ELF1 (P32519 whole entry): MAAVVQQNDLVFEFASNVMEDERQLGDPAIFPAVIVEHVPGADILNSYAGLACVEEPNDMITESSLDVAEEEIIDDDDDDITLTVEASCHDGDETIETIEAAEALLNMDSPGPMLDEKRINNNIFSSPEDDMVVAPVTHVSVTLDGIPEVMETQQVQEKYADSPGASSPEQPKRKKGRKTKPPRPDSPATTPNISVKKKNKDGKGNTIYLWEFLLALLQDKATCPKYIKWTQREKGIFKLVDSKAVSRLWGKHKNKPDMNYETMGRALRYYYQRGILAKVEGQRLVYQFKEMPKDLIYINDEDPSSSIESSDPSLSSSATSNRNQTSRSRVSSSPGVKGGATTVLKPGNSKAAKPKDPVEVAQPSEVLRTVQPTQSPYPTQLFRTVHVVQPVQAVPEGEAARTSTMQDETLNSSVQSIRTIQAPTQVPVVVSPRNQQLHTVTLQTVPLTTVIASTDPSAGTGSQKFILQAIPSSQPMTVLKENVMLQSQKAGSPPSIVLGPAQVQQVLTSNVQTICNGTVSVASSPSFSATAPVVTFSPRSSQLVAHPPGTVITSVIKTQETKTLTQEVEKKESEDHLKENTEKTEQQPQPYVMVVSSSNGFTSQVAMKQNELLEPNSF
Outline: as §1

EHF = target: T5, EHF (Homo sapiens, UniProt Q9NZC4 1-300); conditions: protein: recombinant; tags: N-terminal GST; dsDNA, one strand shown
T5 sequence: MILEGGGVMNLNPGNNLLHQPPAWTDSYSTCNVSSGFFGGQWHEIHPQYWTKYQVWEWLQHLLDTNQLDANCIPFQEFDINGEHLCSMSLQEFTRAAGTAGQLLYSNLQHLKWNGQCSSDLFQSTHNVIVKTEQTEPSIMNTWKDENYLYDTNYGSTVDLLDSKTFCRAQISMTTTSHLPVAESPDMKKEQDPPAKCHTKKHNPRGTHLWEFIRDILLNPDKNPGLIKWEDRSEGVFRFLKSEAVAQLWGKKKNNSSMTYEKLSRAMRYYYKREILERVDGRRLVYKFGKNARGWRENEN
Outline: as §1

SPI1 = SPI1 (Homo sapiens, UniProt P17947 1-270); conditions: protein: recombinant; tags: N-terminal GST; dsDNA, one strand shown
Outline: as §1

SPIB = SPIB (Homo sapiens, UniProt Q01892 1-262); conditions: protein: recombinant; tags: N-terminal GST; dsDNA, one strand shown
Chain of SPIB (Q01892 whole entry): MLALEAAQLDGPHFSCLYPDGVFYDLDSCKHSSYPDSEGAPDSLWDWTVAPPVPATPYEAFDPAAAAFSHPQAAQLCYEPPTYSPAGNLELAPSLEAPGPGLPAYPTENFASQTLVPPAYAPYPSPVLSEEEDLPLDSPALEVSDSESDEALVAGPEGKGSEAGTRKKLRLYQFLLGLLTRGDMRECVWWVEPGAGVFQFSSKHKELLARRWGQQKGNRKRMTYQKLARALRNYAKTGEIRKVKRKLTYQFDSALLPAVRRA
Outline: as §1

ELK3 = target: T6, ELK3 (Homo sapiens, UniProt P41970 1-407); conditions: protein: recombinant; tags: N-terminal GST; dsDNA, one strand shown
T6 sequence: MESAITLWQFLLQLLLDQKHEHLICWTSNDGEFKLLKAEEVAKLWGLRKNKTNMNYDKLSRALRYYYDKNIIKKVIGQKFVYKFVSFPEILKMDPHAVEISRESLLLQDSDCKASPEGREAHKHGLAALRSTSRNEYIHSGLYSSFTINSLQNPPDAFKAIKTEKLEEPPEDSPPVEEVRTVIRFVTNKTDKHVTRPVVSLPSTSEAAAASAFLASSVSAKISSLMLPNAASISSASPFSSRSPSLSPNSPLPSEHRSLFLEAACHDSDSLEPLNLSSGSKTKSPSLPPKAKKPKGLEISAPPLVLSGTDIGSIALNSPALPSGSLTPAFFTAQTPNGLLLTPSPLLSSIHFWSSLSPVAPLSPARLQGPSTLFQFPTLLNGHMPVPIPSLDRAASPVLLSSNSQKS
Outline: as §1

FEV = target: T7, FEV (Homo sapiens, UniProt Q99581 1-238); conditions: protein: recombinant; tags: N-terminal GST; dsDNA, one strand shown
T7 sequence: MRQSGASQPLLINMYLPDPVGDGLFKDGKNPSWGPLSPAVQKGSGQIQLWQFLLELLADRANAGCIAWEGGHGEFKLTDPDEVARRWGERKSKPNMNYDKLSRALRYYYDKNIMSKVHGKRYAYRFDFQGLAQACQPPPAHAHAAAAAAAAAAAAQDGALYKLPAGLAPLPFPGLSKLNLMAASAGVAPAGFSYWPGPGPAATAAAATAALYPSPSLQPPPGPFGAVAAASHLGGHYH
Outline: as §1

ETV5 = ETV5 (Homo sapiens, UniProt P41161 1-510); conditions: protein: recombinant; tags: N-terminal GST; dsDNA, one strand shown
Chain of ETV5 (P41161 whole entry): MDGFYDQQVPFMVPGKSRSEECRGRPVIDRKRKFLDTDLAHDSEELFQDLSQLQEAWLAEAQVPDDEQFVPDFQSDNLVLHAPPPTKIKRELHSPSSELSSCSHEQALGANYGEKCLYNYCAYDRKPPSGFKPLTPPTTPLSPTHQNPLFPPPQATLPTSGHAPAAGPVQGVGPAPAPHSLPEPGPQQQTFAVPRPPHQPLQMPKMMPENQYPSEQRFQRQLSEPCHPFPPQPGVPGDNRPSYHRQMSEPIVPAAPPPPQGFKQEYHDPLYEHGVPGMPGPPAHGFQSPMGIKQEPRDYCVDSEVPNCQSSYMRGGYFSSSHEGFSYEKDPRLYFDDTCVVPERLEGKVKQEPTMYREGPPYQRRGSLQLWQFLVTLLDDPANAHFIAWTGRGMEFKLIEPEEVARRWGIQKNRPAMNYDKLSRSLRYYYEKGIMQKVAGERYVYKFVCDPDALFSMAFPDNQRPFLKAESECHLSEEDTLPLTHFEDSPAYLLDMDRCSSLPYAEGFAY
Outline: as §1

HSF1 = HSF1 (Homo sapiens, UniProt Q00613 1-529); conditions: protein: recombinant; tags: N-terminal GST; chain copies: 3; dsDNA, one strand shown
Chain of HSF1 (Q00613 whole entry): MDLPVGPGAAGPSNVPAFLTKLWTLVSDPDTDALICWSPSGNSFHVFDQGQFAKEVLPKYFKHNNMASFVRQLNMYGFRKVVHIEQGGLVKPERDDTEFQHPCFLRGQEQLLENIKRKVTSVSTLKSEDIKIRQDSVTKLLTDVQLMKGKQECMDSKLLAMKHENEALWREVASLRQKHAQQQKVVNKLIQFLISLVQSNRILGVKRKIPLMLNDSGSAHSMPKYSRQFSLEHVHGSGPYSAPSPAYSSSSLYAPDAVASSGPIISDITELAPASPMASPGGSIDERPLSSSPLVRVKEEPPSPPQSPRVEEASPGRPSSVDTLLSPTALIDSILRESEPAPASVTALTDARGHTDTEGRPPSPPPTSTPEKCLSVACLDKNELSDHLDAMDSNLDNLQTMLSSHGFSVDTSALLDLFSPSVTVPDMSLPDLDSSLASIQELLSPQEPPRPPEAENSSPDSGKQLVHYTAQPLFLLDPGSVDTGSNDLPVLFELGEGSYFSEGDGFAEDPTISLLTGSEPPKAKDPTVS
Outline: as §1

SPIC = target: T8, SPIC (Homo sapiens, UniProt Q8N5J4 1-248); conditions: protein: recombinant; tags: N-terminal GST; dsDNA, one strand shown
T8 sequence: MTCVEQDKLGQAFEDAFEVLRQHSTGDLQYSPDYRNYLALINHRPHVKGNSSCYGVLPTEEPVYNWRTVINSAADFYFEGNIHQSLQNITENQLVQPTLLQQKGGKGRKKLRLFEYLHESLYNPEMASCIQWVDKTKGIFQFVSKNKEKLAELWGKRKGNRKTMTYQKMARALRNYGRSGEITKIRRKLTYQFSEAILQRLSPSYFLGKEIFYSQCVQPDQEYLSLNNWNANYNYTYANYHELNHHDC
Outline: as §1

ELF4 = ELF4 (Homo sapiens, UniProt Q99607 1-663); conditions: protein: recombinant; tags: N-terminal GST; dsDNA, one strand shown
Chain of ELF4 (Q99607 whole entry): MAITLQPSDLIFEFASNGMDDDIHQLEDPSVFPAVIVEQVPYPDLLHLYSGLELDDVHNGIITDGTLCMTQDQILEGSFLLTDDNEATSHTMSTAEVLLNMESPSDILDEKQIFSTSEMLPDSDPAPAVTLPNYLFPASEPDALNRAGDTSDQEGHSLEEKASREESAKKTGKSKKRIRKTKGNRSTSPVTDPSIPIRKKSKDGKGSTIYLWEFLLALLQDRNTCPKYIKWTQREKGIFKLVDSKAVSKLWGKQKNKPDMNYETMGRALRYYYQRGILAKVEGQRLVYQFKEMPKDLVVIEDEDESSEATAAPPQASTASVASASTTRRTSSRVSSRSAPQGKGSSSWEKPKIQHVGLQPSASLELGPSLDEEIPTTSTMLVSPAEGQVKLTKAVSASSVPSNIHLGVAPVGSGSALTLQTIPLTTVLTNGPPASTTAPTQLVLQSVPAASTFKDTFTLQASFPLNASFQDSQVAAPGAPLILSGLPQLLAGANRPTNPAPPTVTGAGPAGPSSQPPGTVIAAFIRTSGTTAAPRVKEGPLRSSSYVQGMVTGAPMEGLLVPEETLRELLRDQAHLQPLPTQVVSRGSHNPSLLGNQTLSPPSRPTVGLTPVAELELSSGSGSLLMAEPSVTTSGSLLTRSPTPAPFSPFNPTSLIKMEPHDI
Outline: as §1

ELK4 = target: T9, ELK4 (Homo sapiens, UniProt P28324-2 1-405); conditions: protein: recombinant; tags: N-terminal GST; dsDNA, one strand shown
T9 sequence: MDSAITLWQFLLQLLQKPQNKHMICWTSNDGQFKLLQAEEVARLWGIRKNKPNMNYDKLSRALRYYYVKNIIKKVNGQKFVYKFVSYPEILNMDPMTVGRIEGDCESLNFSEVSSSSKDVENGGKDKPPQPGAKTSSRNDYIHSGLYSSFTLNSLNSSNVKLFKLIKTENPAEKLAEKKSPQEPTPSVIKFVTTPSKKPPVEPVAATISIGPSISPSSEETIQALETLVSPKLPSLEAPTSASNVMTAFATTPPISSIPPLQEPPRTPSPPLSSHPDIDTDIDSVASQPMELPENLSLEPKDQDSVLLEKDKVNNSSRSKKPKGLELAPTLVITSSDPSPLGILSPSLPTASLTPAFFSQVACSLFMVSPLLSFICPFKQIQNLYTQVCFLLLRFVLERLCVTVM
Outline: as §1

ETV2 = target: T10, ETV2 (Homo sapiens, UniProt O00321 1-342); conditions: protein: recombinant; tags: N-terminal GST; dsDNA, one strand shown
T10 sequence: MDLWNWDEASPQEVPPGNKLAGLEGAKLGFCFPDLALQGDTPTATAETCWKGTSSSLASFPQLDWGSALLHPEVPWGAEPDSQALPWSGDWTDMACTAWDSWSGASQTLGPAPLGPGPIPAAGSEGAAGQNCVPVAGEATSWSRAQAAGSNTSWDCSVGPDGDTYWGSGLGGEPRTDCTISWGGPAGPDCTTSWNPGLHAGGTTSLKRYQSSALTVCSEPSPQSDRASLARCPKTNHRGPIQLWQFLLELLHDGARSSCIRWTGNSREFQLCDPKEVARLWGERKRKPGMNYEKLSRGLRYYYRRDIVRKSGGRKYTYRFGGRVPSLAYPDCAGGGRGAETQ
Outline: as §1

ELF3 = target: T11, ELF3 (Homo sapiens, UniProt P78545 1-371); conditions: protein: recombinant; tags: N-terminal GST; dsDNA, one strand shown
T11 sequence: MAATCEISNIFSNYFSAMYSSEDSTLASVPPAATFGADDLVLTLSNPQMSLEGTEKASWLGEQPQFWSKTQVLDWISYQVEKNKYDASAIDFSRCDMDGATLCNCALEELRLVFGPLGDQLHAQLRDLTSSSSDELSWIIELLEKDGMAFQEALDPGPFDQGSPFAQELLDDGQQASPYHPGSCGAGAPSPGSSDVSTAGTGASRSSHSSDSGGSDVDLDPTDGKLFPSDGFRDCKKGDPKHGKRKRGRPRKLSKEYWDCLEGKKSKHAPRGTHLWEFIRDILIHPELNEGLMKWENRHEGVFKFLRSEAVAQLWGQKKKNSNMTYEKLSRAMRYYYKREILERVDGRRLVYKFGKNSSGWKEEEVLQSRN
Outline: as §1

CRX = CRX (Homo sapiens, UniProt O43186 1-299); conditions: protein: recombinant; tags: N-terminal GST; dsDNA, one strand shown
Chain of CRX (O43186 whole entry): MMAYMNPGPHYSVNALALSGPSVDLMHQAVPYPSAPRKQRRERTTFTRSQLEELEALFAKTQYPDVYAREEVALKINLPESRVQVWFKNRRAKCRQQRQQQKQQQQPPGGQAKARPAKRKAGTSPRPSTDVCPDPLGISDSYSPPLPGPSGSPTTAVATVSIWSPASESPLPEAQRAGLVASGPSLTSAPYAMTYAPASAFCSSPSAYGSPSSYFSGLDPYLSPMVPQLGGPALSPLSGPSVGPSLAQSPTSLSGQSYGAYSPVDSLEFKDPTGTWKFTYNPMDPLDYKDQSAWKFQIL
Outline: as §1

ETV1 = ETV1 (Homo sapiens, UniProt P50549 1-477); conditions: protein: recombinant; tags: N-terminal GST; dsDNA, one strand shown
Chain of ETV1 (P50549 whole entry): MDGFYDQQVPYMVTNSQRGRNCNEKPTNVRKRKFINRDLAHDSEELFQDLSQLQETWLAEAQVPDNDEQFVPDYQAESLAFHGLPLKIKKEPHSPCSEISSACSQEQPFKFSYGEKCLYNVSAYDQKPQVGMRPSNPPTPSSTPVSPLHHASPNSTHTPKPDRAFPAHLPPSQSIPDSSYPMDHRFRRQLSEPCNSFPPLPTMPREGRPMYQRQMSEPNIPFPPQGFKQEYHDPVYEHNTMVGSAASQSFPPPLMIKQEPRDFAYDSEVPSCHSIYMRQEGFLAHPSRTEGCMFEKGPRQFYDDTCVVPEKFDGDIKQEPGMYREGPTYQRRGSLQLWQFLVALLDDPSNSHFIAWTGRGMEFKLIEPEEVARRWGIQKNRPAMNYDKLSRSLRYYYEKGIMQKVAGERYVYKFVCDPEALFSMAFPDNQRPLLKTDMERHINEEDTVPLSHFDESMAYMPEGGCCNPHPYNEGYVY
Outline: as §1

With TCCCAT the binding signal (FLI1) was 1.36 fold enrichment (6-mer frequency, TF over GST control), the binding signal (ELK1) was 1.37 fold enrichment (6-mer frequency, TF over GST control) and the binding signal (GABPA) was 1.51 fold enrichment (6-mer frequency, TF over GST control). The binding signal (ERG) was 1.45 fold enrichment (6-mer frequency, TF over GST control), the binding signal (ELF1) was 1.44 fold enrichment (6-mer frequency, TF over GST control) and the binding signal (EHF) was 1.43 fold enrichment (6-mer frequency, TF over GST control). For the same sequence, the binding signal (SPI1) was 1.28 fold enrichment (6-mer frequency, TF over GST control), the binding signal (SPIB) was 1.48 fold enrichment (6-mer frequency, TF over GST control) and the binding signal (ELK3) was 1.47 fold enrichment (6-mer frequency, TF over GST control). The binding signal (FEV) was 1.32 fold enrichment (6-mer frequency, TF over GST control), the binding signal (ETV5) was 1.34 fold enrichment (6-mer frequency, TF over GST control) and the binding signal (HSF1) was 1.21 fold enrichment (6-mer frequency, TF over GST control). For the same sequence, the binding signal (SPIC) was 1.45 fold enrichment (6-mer frequency, TF over GST control), the binding signal (ELF4) was 1.29 fold enrichment (6-mer frequency, TF over GST control) and the binding signal (ELK4) was 1.27 fold enrichment (6-mer frequency, TF over GST control). The binding signal (ETV2) was 1.41 fold enrichment (6-mer frequency, TF over GST control), the binding signal (ELF3) was 1.44 fold enrichment (6-mer frequency, TF over GST control) and the binding signal (CRX) was 1.43 fold enrichment (6-mer frequency, TF over GST control). For the same sequence, the binding signal (ETV1) was 1.37 fold enrichment (6-mer frequency, TF over GST control).
